Laboratory results: the supplement of paper PMC11732987, “Enantioselective OTUD7B fragment discovery through chemoproteomics screening and high-throughput optimisation” (Communications Chemistry, 2025)
Values without a mark were called inactive.

The compounds below were run against T1, VCPIP1 (UniProt Q96JH7) (assay: log2 ratio of Biotin-Ahx-Ub-VS probe labelling (fragment/DMSO); higher = less target engagement (more negative = stronger competition), active = hit call of the paper (q ≤ 0.05, log2 ratio ≤ -1)). Details: compound concentration: 200 uM; treatment time: 3 h.
T1 sequence (whole entry): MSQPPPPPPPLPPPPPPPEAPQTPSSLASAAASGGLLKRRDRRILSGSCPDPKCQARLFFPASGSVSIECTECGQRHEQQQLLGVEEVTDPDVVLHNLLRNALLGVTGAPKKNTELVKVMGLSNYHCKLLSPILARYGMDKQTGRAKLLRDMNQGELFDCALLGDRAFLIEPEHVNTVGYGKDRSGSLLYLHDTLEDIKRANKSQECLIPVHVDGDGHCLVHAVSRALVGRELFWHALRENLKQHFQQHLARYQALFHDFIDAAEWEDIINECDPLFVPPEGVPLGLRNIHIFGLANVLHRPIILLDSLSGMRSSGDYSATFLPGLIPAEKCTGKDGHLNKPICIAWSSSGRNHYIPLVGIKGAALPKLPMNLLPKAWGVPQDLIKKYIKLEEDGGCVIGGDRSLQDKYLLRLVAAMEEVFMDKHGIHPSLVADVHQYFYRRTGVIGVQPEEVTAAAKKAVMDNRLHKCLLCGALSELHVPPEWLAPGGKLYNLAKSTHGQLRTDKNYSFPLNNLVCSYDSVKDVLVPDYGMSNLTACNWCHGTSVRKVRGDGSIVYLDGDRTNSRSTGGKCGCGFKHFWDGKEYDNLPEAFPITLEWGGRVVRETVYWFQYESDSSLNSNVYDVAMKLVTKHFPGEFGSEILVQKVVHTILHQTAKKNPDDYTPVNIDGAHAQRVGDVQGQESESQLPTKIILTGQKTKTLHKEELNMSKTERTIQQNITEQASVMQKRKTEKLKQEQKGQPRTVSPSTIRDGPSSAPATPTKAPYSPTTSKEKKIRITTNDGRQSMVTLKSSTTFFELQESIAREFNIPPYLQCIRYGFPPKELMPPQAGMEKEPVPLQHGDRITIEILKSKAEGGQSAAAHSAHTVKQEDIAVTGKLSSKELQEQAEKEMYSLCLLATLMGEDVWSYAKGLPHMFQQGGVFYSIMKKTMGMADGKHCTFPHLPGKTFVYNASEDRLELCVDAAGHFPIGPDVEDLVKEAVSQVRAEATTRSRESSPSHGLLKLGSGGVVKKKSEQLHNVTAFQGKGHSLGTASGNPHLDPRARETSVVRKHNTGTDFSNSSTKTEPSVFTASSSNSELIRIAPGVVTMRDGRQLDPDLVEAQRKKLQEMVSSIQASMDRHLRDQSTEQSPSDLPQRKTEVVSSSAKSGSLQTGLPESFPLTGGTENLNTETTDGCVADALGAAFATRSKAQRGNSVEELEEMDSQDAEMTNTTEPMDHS
Experimental: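 Competitive ABPP in HEK293T cell lysate. Lysates were treated with each chloroacetamide fragment at 200 µM for 3 h, then with Biotin-Ahx-Ub-VS (0.5 µM, 1 h), NeutrAvidin-enriched and analysed by diaPASEF LC-MS/MS. Protein LFQ was median-normalised; average log2 ratio is fragment/DMSO from an unpaired t-test (n=3 treated, n=44 DMSO). Hits: q ≤ 0.05, log2 ratio ≤ -1, unique peptides ≥ 2.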
With `Cc1cc(C2CCCN2C(=O)CCl)nn1C.Cl` (stereo not given) the “log2 ratio of Biotin-Ahx-Ub-VS probe labelling” value (“log2 ratio” below) was -0.866. With `Cl.O=C(CCl)N[C@H]1C[C@@H](n2cccn2)C1` the “log2 ratio” value was -0.848. With `Cc1cccc(C(CNC(=O)CCl)N2CCOCC2)c1.Cl` (stereo not given) the “log2 ratio” value was -0.833. For `CC(NC(=O)CCl)c1cccc(Cl)c1` (stereo not given), the “log2 ratio” value was -1.59 (active). For `Cc1ccc(C(=O)NCCNC(=O)CCl)cc1`, the “log2 ratio” value was -2.4 (active). For `O=C(CCl)NCC1(c2ccccc2)CC1`, the “log2 ratio” value was -2.43 (active). For `O=C(CCl)Nc1cc2c(cc1Cl)OCCCO2`, the “log2 ratio” value was -2.71 (active). In the case of `O=C(CCl)Nc1nc(-c2cccs2)cs1`, the “log2 ratio” value is reported as -2.02 (active). For `Cc1ccc(CN(C)C(=O)CCl)o1`, the “log2 ratio” value was -0.13. With `CS(=O)(=O)c1ccc(NC(=O)CCl)cc1` the “log2 ratio” value was -1.23 (active). For `O=C(CCl)Nc1ccc(N2CCCC2=O)cc1`, the “log2 ratio” value was -1.2 (active). For `Cc1c(C#N)c(NC(=O)CCl)n(Cc2ccco2)c1C`, the “log2 ratio” value was -2.32 (active). `O=C(CCl)Nc1cccc2ncccc12` was tested, and the “log2 ratio” value was -0.848. `Cc1ccccc1C1(CNC(=O)CCl)CCOCC1` was tested, and the “log2 ratio” value was -0.843. `CC(NC(=O)CCl)c1csc(-c2ccccc2)n1.Cl` (stereo not given) was tested, and the “log2 ratio” value was -2.16 (active). In the case of `Cc1cccc(NC(=O)[C@@H]2CCCN2C(=O)CCl)n1`, the “log2 ratio” value is reported as -0.551. For `Cl.Cn1ncc2c1CCCC2NC(=O)CCl` (stereo not given), the “log2 ratio” value was -1.7 (active). With `Cc1cccc2nc(CCNC(=O)CCl)cn12.Cl` the “log2 ratio” value was -1.77 (active). `O=C(CCl)N1CCOCC1C1CC1` (stereo not given) was tested, and the “log2 ratio” value was -0.493. For `CC1(NC(=O)CCl)CCS(=O)(=O)C1` (stereo not given), the “log2 ratio” value was -0.848. With `CC(=O)Nc1ccc(NC(=O)CCl)cc1` the “log2 ratio” value was -1.31 (active). `NC(=O)C(Cc1ccccc1)NC(=O)CCl` (stereo not given) was tested, and the “log2 ratio” value was -0.38. For `Cc1nc(CN2CCCN(C(=O)CCl)CC2)no1.Cl`, the “log2 ratio” value was -0.1. In the case of `O=C(CCl)NCCc1ccc2c(c1)OCCO2`, the “log2 ratio” value is reported as -2.55 (active). For `O=C(CCl)N1CCc2[nH]c3ccccc3c2C1`, the “log2 ratio” value was -2.89 (active). `O=C(CCl)NCCC1COCCO1` (stereo not given) was tested, and the “log2 ratio” value was -0.791. `CNC(=O)C1(NC(=O)CCl)CCCCC1` was tested, and the “log2 ratio” value was -0.262. In the case of `O=C(CCl)NC1CCS(=O)(=O)c2ccccc21` (stereo not given), the “log2 ratio” value is reported as -1.22 (active). For `Cc1cccnc1NC(=O)C1CCN(C(=O)CCl)CC1.Cl`, the “log2 ratio” value was -0.543. In the case of `Cc1ccn2cc(CNC(=O)CCl)nc2c1.Cl`, the “log2 ratio” value is reported as -0.598. `Cl.O=C(CCl)N1CCC(n2nc3ccccc3n2)CC1` was tested, and the “log2 ratio” value was -2.56 (active). In the case of `Cc1cc(C(=O)NC2CCN(C(=O)CCl)CC2)no1`, the “log2 ratio” value is reported as -0.548. For `Cc1nc(CC2CCN(C(=O)CCl)CC2)no1`, the “log2 ratio” value was -0.733. `O=C(CCl)N1CCCCC12CCOCC2` was tested, and the “log2 ratio” value was -0.562. In the case of `CCCn1nccc1NC(=O)CCl`, the “log2 ratio” value is reported as -0.41. `Cc1ncsc1CCNC(=O)CCl` was tested, and the “log2 ratio” value was 0.0583. `O=C(CCl)NC1CCCCNC1=O` (stereo not given) was tested, and the “log2 ratio” value was -0.603. In the case of `CCN(Cc1ccc(C#N)cc1F)C(=O)CCl`, the “log2 ratio” value is reported as -0.594. `O=C(CCl)N1CCCN(C(=O)c2ccc(Cl)cc2)CC1` was tested, and the “log2 ratio” value was -0.589. For `CCC1c2ccsc2CCN1C(=O)CCl` (stereo not given), the “log2 ratio” value was -0.892.
